Records with an inconclusive call do not appear. The source made the active and inactive calls. The calls were made as follows, unless noted: active = hit-call score of the fitted dose curve at least 0.9, where 1 is the maximum; inconclusive = response in the unintended direction; inactive = score below 0.9.

Assay [1] in a line: ATG_TGFb_CIS: Attagene CIS-FACTORIAL HepG2 Assay for human Transforming Growth Factor (TGF) (AID 2282967; active = hit-call score of the fitted dose curve at least 0.9, where 1 is the maximum; inactive = score below 0.9). The settings on record: HepG2 Attagene CIS TGFb reporter, mRNA transcription; actives raise or lower the signal. Put shortly: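 Bidirectional fitting relative to DMSO gave the endpoint. Underlying data: reporter mRNA from HepG2 cells carrying transiently transfected cis-regulated reporter constructs, harvested 24 h after dosing and analyzed by RT-PCR and capillary electrophoresis.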

Assay [2] has as its target Estrogen receptor (Homo sapiens) (UniProt P03372). The experiment in a line: ATG_ERa_TRANS: Attagene TRANS-FACTORIAL HepG2 Assay for human Estrogen Receptor alpha (ERa) (AID 2282970). Particulars: HepG2 Attagene TRANS ERa GAL4 reporter, mRNA. In a few lines: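 Gal4-fusion ERa transactivation, measured as reporter transcript level in transiently transfected HepG2 cells. Exposure 24 h; RT-PCR plus capillary electrophoresis with fluorescence detection.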

The target in assay [3] is X-box-binding protein 1 (Homo sapiens) (UniProt P17861). As to the kind of experiment: ATG_Xbp1_CIS: Attagene CIS-FACTORIAL HepG2 Assay for human X-box Binding Protein 1 (XBP1) (AID 2282972; active = hit-call score of the fitted dose curve at least 0.9, where 1 is the maximum; inactive = score below 0.9). Particulars: HepG2 XBP1 cis-element reporter, Attagene multiplex; actives raise or lower the signal. In a few lines: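 Reporter transcripts were quantified by RT-PCR with fluorescent primer extension and capillary electrophoresis after 24 h chemical exposure. Cells: transiently transfected HepG2 carrying cis-regulated reporter constructs; data fitted bidirectionally relative to DMSO.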

The nature of assay [4]: ATG_GAL4_TRANS: Attagene TRANS-FACTORIAL HepG2 Assay for GAL4 (Internal Marker) (AID 2282976). Particulars: HepG2 Attagene TRANS GAL4 internal marker reporter. In a few lines: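 Background-control readout: GAL4-UAS reporter transcript in transiently transfected HepG2 cells after 24 h compound exposure. Measured by RT-PCR, 6-FAM primer extension, HpaI digest and capillary electrophoresis; gain-of-signal fit versus DMSO.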

For assay [5], the target named is Hepatocyte nuclear factor 4-alpha (Homo sapiens) (UniProt P41235). The experiment in a line: ATG_HNF4a_TRANS: Attagene TRANS-FACTORIAL HepG2 Assay for human Hepatocyte Nuclear Factor 4 alpha (HNF4a) (AID 2282982). Particulars: HepG2 HNF4a transactivation reporter, mRNA readout. Put shortly:
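Endpoint reflects transcriptional activation of a GAL4-UAS reporter by an HNF4a-GAL4 chimera in transfected HepG2 cells, 24 h post-dosing. Fluorescence from RT-PCR products separated by capillary electrophoresis; DMSO baseline.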

A short description of assay [6]: ATG_M_06_TRANS: Attagene TRANS-FACTORIAL HepG2 Assay for M06 Transcription Factor (Internal Marker) (AID 2282983). The settings on record: HepG2 Attagene TRANS M06 internal marker reporter. In a few lines: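 mRNA levels of a reporter transcript, quantified as FAM fluorescence on capillary electrophoresis, served as readout. HepG2 cells expressing exogenous GAL4-chimera reporter constructs were exposed for 24 h. Gain of signal over DMSO was evaluated.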

Assay [7] can be described thus: ATG_M_32_TRANS: Attagene TRANS-FACTORIAL HepG2 Assay for M32 Transcription Factor (Internal Marker) (AID 2282984). The settings on record: HepG2 Attagene TRANS M32 internal marker reporter. Put shortly:
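Internal-marker readout from a multiplexed transcription reporter panel. HepG2 cells were transfected with GAL4-UAS reporter units, treated 24 hours, and reporter transcript levels determined by fluorescence after RT-PCR and capillary separation.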

Assay [8] addresses Nuclear receptor subfamily 4 group A member 2 (Homo sapiens) (UniProt P43354). As to the kind of experiment: ATG_NURR1_TRANS: Attagene TRANS-FACTORIAL HepG2 Assay for human Nuclear Receptor Related Protein 1 (NURR1) (AID 2282985). Particulars: HepG2 Attagene TRANS reporter, mRNA readout. Put shortly: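 Endpoint: reporter mRNA increase relative to DMSO. HepG2 cells transfected with reporter units, treated 24 h; RNA processed by RT-PCR, labelling, HpaI digestion and capillary electrophoresis.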

In assay [9] the target is Transcriptional activator Myb (Homo sapiens) (UniProt P10242). As to the kind of experiment: ATG_Myb_CIS: Attagene CIS-FACTORIAL HepG2 Assay for human Myeloblastosis (Myb) Proto-Oncogene Transcription Factor (AID 2282986; active = hit-call score of the fitted dose curve at least 0.9, where 1 is the maximum; inactive = score below 0.9). Particulars: HepG2 Attagene CIS-FACTORIAL Myb reporter transcription; actives raise or lower the signal. Put shortly: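 Using HepG2 liver cells bearing transiently transfected cis-promoter reporter constructs, the assay measures induction or loss of reporter mRNA after 24 hours of dosing. Detection used fluorescently labeled RT-PCR products separated by capillary electrophoresis.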

Assay [10] has as its target Nuclear respiratory factor 1 (Homo sapiens) (UniProt Q16656). The experiment in a line: ATG_NRF1_CIS: Attagene CIS-FACTORIAL HepG2 Assay for human Nuclear Respiratory Factor 1 (NRF1) Orphan Gene (AID 2282987; active = hit-call score of the fitted dose curve at least 0.9, where 1 is the maximum; inactive = score below 0.9). Particulars: HepG2 NRF1 cis-element reporter, Attagene multiplex; actives raise or lower the signal. In a few lines:
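Reporter mRNA induction or loss in HepG2 cells after 24 h dosing; cis-regulated reporter constructs report endogenous transcription-factor activity. Quantified by RT-PCR/capillary electrophoresis fluorescence, DMSO-referenced.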

Assay [11] deals with Steroid hormone receptor ERR1 (Homo sapiens) (UniProt P11474). The experiment in a line: ATG_ERRa_TRANS: Attagene TRANS-FACTORIAL HepG2 Assay for human Estrogen-Related Receptor alpha (ERRa) (AID 2282971). Particulars: HepG2 Attagene TRANS reporter, ERRa transactivation. In a few lines:
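HepG2 cells transiently transfected with GAL4-UAS reporter units and chimeric NR-Gal4 constructs; after 24 hour compound incubation, reporter mRNA quantified by RT-PCR, fluorescent labelling and capillary electrophoresis, gain of signal versus DMSO.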

For assay [12], the target named is Androgen receptor (Homo sapiens) (UniProt P10275). The experiment in a line: ATG_AR_TRANS: Attagene TRANS-FACTORIAL HepG2 Assay for human Androgen Receptor (AR) (AID 2282973). The settings on record: HepG2 Attagene TRANS-FACTORIAL AR reporter transcription. In a few lines:
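HepG2 cells transiently transfected with AR-Gal4 chimera and GAL4-UAS reporter units; chemical exposure 24 h. Reporter mRNA quantified by RT-PCR with fluorescent labelling and capillary electrophoresis; gain-of-signal fitted against DMSO.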

The target in assay [13] is Glucocorticoid receptor (Homo sapiens) (UniProt P04150). The experiment in a line: ATG_GR_TRANS: Attagene TRANS-FACTORIAL HepG2 Assay for human Glucocorticoid Receptor (GR) (AID 2282978).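 Also: activators score as hits since higher reporter transcript over DMSO is fitted.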 The settings on record: HepG2 Attagene TRANS GR reporter, mRNA transcription. In a few lines: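 Transiently transfected HepG2 cells express chimeric NR-GAL4 proteins acting on GAL4-UAS reporter units. Compounds are applied for 24 h. mRNA induction over DMSO is measured by capillary electrophoresis.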

For assay [14], the target named is Bile acid receptor (Homo sapiens) (UniProt Q96RI1). As to the kind of experiment: ATG_FXR_TRANS: Attagene TRANS-FACTORIAL HepG2 Assay for Farnesoid X Receptor (FXR) (AID 2282979).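 Also: hits raise reporter mRNA above DMSO so AC50 marks FXR activation.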 The settings on record: HepG2 Attagene TRANS FXR-GAL4 reporter transcription. Put shortly:
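HepG2 cells were transiently transfected with GAL4-UAS reporters driven by chimeric NR-Gal4 proteins and dosed for 24 h. Reporter mRNA was quantified by RT-PCR, fluorescent labelling, HpaI digestion and capillary electrophoresis, with gain of signal scored versus DMSO.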

The target in assay [15] is Oxysterols receptor LXR-beta (Homo sapiens) (UniProt P55055). The experiment in a line: ATG_LXRb_TRANS: Attagene TRANS-FACTORIAL HepG2 Assay for human Liver X Receptor beta (LXRb) (AID 2282981). Particulars: HepG2 Attagene TRANS GAL4-LXRb reporter, mRNA. Put shortly:
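Multiplexed reporter assay, HepG2, 24 h dosing. Fluorescence of labelled RT-PCR products after capillary electrophoresis gives transcript level; positive fitting direction relative to DMSO.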

Assay [16] has as its target Estrogen-related receptor gamma (Homo sapiens) (UniProt P62508). The experiment in a line: ATG_ERRg_TRANS: Attagene TRANS-FACTORIAL HepG2 Assay for human Estrogen-Related Receptor gamma (ERRg) (AID 2282977).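 Also: hits increase reporter signal over DMSO so potencies reflect activators.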 The settings on record: HepG2 Attagene TRANS reporter, ERRg transactivation. In a few lines:
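Exogenous NR-Gal4 chimera activity measured as reporter transcript induction after 24 h in transiently transfected HepG2 cells. RNA reverse-transcribed, PCR-amplified, 6-FAM-labelled and resolved by capillary electrophoresis; increase over DMSO baseline.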

Assay [17] addresses Oxysterols receptor LXR-alpha (Homo sapiens) (UniProt Q13133). The experiment in a line: ATG_LXRa_TRANS: Attagene TRANS-FACTORIAL HepG2 Assay for human Liver X Receptor alpha (LXRa) (AID 2282980). Particulars: HepG2 Attagene TRANS reporter, LXRa transactivation. In a few lines:
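HepG2 cells transiently transfected with GAL4-UAS reporter units for chimeric NR-Gal4 proteins, exposed to chemicals for 24 h. Reporter mRNA quantified by RT-PCR and capillary electrophoresis; gain of signal fitted relative to DMSO.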

Assay [18] can be described thus: ATG_M_19_TRANS: Attagene TRANS-FACTORIAL HepG2 Assay for M19 Transcription Factor (Internal Marker) (AID 2282974). Particulars: HepG2 Attagene TRANS-FACTORIAL M19 internal marker reporter. Put shortly: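 Multiplexed TRANS format: HepG2 liver cells bearing transient GAL4-UAS reporter units, chemical treatment 24 h, reporter transcripts quantified by RT-PCR plus capillary electrophoresis. DMSO defines baseline.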

Sequence of Androgen receptor (Homo sapiens) (P10275 whole entry, looked up, the tested form may be a part): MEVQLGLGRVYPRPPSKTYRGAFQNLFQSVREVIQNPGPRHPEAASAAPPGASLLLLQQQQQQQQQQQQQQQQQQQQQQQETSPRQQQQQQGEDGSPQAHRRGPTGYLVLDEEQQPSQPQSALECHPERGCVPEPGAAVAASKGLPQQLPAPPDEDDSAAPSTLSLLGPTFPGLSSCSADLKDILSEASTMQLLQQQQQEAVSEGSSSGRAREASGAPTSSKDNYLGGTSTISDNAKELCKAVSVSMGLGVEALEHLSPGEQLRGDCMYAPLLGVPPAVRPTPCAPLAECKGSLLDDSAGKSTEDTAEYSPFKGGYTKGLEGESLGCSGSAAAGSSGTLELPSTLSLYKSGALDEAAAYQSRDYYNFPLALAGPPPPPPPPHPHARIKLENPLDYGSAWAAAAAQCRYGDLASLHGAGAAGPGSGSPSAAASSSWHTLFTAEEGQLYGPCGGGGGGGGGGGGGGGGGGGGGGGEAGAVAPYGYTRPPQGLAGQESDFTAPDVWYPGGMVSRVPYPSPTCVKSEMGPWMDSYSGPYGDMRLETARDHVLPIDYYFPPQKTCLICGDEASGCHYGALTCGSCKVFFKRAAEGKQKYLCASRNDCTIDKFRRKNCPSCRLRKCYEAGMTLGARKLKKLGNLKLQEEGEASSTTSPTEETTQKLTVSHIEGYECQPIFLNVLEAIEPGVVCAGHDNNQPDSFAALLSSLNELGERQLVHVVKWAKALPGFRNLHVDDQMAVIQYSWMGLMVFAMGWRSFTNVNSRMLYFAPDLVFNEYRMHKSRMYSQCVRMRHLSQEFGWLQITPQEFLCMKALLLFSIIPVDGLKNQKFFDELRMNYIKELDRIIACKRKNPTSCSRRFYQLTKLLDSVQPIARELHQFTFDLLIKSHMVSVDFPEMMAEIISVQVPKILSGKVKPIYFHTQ
Sequence of X-box-binding protein 1 (Homo sapiens) (P17861 whole entry, looked up): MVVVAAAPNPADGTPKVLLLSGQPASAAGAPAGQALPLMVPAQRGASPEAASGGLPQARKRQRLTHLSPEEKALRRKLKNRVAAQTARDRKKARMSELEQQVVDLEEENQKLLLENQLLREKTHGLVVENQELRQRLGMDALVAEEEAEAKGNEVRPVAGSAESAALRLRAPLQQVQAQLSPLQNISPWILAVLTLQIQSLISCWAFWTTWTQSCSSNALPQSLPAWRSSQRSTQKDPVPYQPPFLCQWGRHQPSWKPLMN
Sequence of Nuclear respiratory factor 1 (Homo sapiens) (Q16656 whole entry, looked up): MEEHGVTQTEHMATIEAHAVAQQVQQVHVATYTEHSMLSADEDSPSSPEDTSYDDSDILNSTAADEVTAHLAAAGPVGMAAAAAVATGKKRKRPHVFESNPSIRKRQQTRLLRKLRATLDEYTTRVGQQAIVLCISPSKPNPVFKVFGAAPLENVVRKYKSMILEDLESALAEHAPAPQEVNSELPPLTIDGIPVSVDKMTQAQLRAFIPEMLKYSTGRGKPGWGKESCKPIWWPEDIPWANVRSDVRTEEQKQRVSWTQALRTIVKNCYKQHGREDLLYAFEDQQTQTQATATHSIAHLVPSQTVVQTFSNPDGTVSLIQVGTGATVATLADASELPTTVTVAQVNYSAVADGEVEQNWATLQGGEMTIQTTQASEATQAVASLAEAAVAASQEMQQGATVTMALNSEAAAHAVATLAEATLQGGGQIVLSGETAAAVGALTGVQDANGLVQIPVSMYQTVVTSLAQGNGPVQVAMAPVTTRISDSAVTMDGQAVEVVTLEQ
Sequence of Bile acid receptor (Homo sapiens) (Q96RI1 whole entry, looked up, the tested form may be a part): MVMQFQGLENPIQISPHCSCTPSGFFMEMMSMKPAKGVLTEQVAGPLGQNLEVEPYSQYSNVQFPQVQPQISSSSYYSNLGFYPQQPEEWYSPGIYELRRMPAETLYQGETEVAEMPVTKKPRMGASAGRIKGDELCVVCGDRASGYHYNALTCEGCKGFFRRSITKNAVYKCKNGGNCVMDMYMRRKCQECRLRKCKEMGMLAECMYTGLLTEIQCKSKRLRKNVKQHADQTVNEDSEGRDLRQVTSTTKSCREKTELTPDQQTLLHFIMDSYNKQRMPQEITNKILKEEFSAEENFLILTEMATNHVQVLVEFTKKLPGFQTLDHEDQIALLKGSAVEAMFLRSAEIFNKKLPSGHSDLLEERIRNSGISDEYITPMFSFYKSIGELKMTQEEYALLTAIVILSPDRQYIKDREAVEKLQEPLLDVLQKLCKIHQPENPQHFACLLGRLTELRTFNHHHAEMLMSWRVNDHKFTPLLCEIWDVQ
Sequence of Transcriptional activator Myb (Homo sapiens) (P10242 whole entry, looked up): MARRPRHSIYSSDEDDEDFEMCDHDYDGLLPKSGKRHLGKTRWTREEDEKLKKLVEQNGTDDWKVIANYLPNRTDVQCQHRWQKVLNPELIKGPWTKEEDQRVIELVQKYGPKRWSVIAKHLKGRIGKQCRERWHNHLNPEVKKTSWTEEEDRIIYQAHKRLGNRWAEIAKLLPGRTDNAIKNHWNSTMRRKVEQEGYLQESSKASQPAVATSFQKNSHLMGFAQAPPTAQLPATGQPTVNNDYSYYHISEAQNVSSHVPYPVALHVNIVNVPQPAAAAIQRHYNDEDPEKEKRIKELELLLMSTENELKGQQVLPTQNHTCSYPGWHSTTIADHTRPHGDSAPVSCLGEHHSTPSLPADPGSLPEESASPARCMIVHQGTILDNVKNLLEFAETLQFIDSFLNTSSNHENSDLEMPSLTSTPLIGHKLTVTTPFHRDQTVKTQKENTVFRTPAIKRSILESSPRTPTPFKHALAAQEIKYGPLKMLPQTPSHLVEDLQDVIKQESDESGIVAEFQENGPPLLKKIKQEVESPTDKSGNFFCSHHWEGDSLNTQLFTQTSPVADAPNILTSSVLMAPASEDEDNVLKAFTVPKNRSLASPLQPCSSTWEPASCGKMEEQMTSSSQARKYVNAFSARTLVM
Sequence of Oxysterols receptor LXR-alpha (Homo sapiens) (Q13133 whole entry, looked up, the tested form may be a part): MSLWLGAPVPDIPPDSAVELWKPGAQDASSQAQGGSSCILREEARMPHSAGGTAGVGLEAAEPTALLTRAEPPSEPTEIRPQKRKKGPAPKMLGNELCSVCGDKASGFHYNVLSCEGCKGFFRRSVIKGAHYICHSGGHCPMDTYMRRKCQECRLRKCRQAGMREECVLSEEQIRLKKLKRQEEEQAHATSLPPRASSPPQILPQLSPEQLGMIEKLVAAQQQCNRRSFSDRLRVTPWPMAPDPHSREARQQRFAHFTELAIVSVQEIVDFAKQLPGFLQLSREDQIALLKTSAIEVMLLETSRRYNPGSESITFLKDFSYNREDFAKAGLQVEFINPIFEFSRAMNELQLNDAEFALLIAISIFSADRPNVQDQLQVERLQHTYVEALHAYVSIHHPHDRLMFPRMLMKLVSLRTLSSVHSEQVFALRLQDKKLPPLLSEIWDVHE
Sequence of Hepatocyte nuclear factor 4-alpha (Homo sapiens) (P41235 whole entry, looked up, the tested form may be a part): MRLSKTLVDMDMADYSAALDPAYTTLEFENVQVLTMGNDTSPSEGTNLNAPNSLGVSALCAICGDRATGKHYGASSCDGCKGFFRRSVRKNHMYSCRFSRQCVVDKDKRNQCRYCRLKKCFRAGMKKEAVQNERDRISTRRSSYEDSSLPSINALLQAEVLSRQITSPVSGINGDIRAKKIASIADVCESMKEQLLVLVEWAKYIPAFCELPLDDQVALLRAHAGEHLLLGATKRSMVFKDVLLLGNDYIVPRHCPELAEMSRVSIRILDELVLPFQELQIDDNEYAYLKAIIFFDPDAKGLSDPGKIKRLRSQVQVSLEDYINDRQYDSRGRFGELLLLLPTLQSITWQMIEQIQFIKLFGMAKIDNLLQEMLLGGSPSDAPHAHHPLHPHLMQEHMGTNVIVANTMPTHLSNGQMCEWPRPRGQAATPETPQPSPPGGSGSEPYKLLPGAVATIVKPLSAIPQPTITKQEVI
Sequence of Estrogen-related receptor gamma (Homo sapiens) (P62508 whole entry, looked up, the tested form may be a part): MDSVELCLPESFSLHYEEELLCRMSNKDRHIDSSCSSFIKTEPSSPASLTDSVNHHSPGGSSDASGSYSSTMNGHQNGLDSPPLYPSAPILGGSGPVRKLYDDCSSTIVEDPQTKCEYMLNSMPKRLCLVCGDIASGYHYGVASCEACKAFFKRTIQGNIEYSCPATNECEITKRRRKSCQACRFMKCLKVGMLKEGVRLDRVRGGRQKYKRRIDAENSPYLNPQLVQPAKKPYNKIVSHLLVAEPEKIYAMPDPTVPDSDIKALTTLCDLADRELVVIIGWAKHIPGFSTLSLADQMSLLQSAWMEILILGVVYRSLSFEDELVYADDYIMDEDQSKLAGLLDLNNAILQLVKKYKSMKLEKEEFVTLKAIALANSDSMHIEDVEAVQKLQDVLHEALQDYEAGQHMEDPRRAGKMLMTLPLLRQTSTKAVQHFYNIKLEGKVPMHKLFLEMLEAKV
Sequence of Steroid hormone receptor ERR1 (Homo sapiens) (P11474 whole entry, looked up, the tested form may be a part): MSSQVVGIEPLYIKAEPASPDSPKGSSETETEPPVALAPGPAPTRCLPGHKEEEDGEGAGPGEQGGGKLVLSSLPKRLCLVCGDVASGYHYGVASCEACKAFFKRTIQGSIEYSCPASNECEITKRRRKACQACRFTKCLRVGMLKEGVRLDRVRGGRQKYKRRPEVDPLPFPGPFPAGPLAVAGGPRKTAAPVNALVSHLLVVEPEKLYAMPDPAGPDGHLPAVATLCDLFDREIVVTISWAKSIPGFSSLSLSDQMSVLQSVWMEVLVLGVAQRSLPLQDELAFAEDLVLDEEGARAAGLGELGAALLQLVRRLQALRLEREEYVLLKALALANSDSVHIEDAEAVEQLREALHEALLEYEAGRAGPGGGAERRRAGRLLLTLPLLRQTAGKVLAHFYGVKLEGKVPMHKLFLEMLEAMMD

As for `O=C(Cc1ccccc1)OCCc1ccccc1`, the AC50 (as a rule, the concentration at which the activity in the assay is half-maximal) in assay [1] was 115 µM (active). Also, the result in [2], in assay [3], in assay [4], in assay [5], in assay [6] and in assay [7] was inactive. Further, the result in assay [8], in assay [9] and in assay [10] was inactive.
Take `Cc1cc(C(C)(C)c2ccc(O)c(C)c2)ccc1O`: the call in [1], in assay [11], in assay [12], in assay [13], in assay [15] and in assay [5] was inactive. For the same compound, the result in assay [6], in [7] and in assay [10] was inactive. The AC50 in assay [3] is 36.4 µM (active); in [14] it was 4.72 µM (active); in assay [9], 89.7 µM (active).
As to `O=S(=O)(F)C(F)(F)C(F)(F)C(F)(F)C(F)(F)F`, the outcome in assay [1], in assay [3], in [12], in assay [4], in assay [16] and in assay [14] was inactive. The outcome in assay [17], in [15], in assay [6], in assay [7], in assay [9] and in [10] was inactive.
Turning to `COCCl`, the compound was classed as inactive in [1], in assay [11], in assay [3], in assay [12], in assay [18] and in assay [4]. The outcome in assay [13], in assay [17], in assay [6], in assay [7], in [9] and in [10] was inactive.
For `Cc1cccc(C)c1NC(=O)CN1CCCC1=O`, the outcome in assay [1], in [3], in [14], in assay [17], in assay [6] and in [9] was inactive. Besides, the compound was classed as inactive in assay [10].
On to `Brc1ccc(Br)cc1`, for which the compound was called inactive in assay [1], in assay [3], in assay [18], in [4], in assay [16] and in assay [17]. The result in [9] and in assay [10] was inactive.
Turning to `COC(=O)Nc1cccc(OC(=O)Nc2cccc(C)c2)c1`, the outcome in assay [1], in assay [3], in [18], in [16], in assay [14] and in [17] was inactive. In addition, the compound was classed as inactive in assay [6], in assay [9] and in [10].
Take `O=c1nc(O)n(Cl)c(=O)n1Cl`: the compound was classed as inactive in assay [1], in assay [11], in [3], in [18], in assay [4] and in [16]. Further, the call in [6], in assay [7], in assay [9] and in assay [10] was inactive.
For `CCCCC(CC)C(=O)Cl` (centres undefined), the compound was called inactive in assay [1], in assay [2], in [3], in [18], in assay [14] and in assay [5]. Further, the outcome in assay [6], in assay [9] and in [10] was inactive.
In the case of `O=C1C[C@@H]2OCC=C3CN4CC[C@]56c7ccccc7N1[C@H]5[C@H]2[C@H]3C[C@H]46`, the outcome in assay [1], in assay [3], in [18], in assay [4], in [17] and in [6] was inactive. The compound was called inactive in assay [7], in assay [8], in assay [9] and in assay [10].

Source of the values: PubChem BioAssay (EPA / NIEHS).
